The full ranking holds about 35,000 sequences; the median of “fluorescence intensity (a.u.)” is about 10,000, and the highest 2% start at about 52,000. Many of the other results were omitted from the sample, so the highest values are more common in it than they were.

This assay has as its target T1, OsWOX13 (Oryza sativa, UniProt Q5QMM3 1-267).
T1 sequence: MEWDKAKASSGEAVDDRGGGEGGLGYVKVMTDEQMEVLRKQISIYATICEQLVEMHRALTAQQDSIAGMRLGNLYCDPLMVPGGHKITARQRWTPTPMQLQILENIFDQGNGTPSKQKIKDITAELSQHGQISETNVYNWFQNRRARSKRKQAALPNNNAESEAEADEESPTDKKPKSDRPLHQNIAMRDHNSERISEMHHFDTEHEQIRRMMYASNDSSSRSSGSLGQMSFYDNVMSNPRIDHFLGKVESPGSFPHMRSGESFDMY
The assay is described as follows: protein-binding microarray (RPBM); PBS, 2% BSA, 51.3 ng/ul salmon testes DNA, 50 uM zinc acetate, 200 nM TF, 25 C, 1 h; high values mean tight binding. The conditions noted are these: protein: recombinant; tags: N-terminal polyhistidine and DsRed monomer fusion (pET32a); label: CyDye5-dUTP incorporated in the synthesized complementary strand; 3' TTTTT single-stranded linker to array surface; dsDNA, one strand shown. An outline of the steps:
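For the binding signal, per-feature fluorescence intensity was read in arbitrary units on an Axon 4000B scanner. Before scanning, a 2% BSA-blocked custom Agilent array made double-stranded with Cy5-dUTP was washed after 1 h at 25 °C with 200 nM protein and 50 µM zinc acetate. The proteins were Ni–NTA-purified transcription factors with N-terminal polyhistidine and DsRed fusions, expressed in E. coli BL21-CodonPlus.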
On to “GGTTGCTGATTGTATCCTTTACTACTAGATCTTGACTGAGCGGAGTCACCTAGTGCAG”, for which the binding signal is 16300 fluorescence intensity (a.u.).

As to “TAAATTGACAAATTCAACCTAGGCCTGGACTTATTTGGCGCGGAGTCACCTAGTGCAG”, the binding signal was 57500 fluorescence intensity (a.u.). With “CCGCACCTAAATTGATTGATTATTAATTTAACTGCCGCTCCGGAGTCACCTAGTGCAG”, the binding signal is 65500 fluorescence intensity (a.u.).

Consider “TTGGTGATTGAATCTGAACATGCTGGCCTTTGGGATGACTCGGAGTCACCTAGTGCAG”, for which the binding signal was 28400 fluorescence intensity (a.u.). On to “TAATTTATTAATTTATTATTAGAGTATATATATTTCAAGACGGAGTCACCTAGTGCAG”, for which the binding signal was 6800 fluorescence intensity (a.u.). The figure for “TTCCGGTGATTAGTCAACTGCCACGACCAGATTAATCTACCGGAGTCACCTAGTGCAG” is 20300 fluorescence intensity (a.u.); for “ATGATGATGATATACACGCCAAATTGAATTAGAAACTGATCGGAGTCACCTAGTGCAG” it is 6800 fluorescence intensity (a.u.).

“TCATATAATTGGATTTATAATTAATCACCAATACCAAACTCGGAGTCACCTAGTGCAG”: the binding signal is 35300 fluorescence intensity (a.u.). As for “AATTCTGTGATTAGCGGGTGCTTTTCGAATGGATGGCATGCGGAGTCACCTAGTGCAG”, the binding signal is 29200 fluorescence intensity (a.u.). Next, “CTGACTTTGTCATACGTCTATGATTTGCCACTGACTTTATCGGAGTCACCTAGTGCAG”: 4530 fluorescence intensity (a.u.); “ATGATTGTTGGAGCAAGGCCCAGCCCAAGGTAGCGTACATCGGAGTCACCTAGTGCAG”: 13400 fluorescence intensity (a.u.); “AGCTAATTAAGCTAGTGAGAGCTAGTGGAGGTACATGGCTCGGAGTCACCTAGTGCAG”: 11600 fluorescence intensity (a.u.). For “TTATTTAATTTAGAAAATTGGAGTTACCAGTTGTTCAGTTCGGAGTCACCTAGTGCAG”, the binding signal was 19500 fluorescence intensity (a.u.). Next, “GAAATGGGCCTAATTGTCGGTCACATACCGAGTAAATGGGCGGAGTCACCTAGTGCAG”: 4300 fluorescence intensity (a.u.); “AGGCACGGATTGATGCATTAATTTGGTTGCAATGTAGATGCGGAGTCACCTAGTGCAG”: 37500 fluorescence intensity (a.u.); “AGTTACTAATTGATTCAGATGCATGGCAGTATAATTGTCTCGGAGTCACCTAGTGCAG”: 44900 fluorescence intensity (a.u.).

As to “CATTTGCTGGATGTGCTCCTTACTTAATATTTATGCATGGCGGAGTCACCTAGTGCAG”, the binding signal is 52600 fluorescence intensity (a.u.). Next, “ATATAATAATAGATAGATAGATAGATAGATAGATAGATAGCGGAGTCACCTAGTGCAG”: 49300 fluorescence intensity (a.u.); “CTTGACAGGCACCGTGATACTTGGGTTCTTGATATAACTGCGGAGTCACCTAGTGCAG”: 34400 fluorescence intensity (a.u.). Next, “TGCCTTTGATTAATGTCATGATGTCACATGCTGAGATTCACGGAGTCACCTAGTGCAG”: 11900 fluorescence intensity (a.u.). The figure for “AATATAAATTTAGATTAGCAGTGGTAAGAAGAGGGACGTCCGGAGTCACCTAGTGCAG” is 22600 fluorescence intensity (a.u.); for “GTGAATTTGATAGGGCGATAAGGATAATAAACAAGAACATCGGAGTCACCTAGTGCAG” it is 3540 fluorescence intensity (a.u.); for “CCATTAATTATGTTGGACATAATTAAGAGAATTTGCTAAACGGAGTCACCTAGTGCAG” it is 52300 fluorescence intensity (a.u.).

In the case of “CTATCATATTGACAGCTTTGTAATTGCTTTTGACAGGTTCCGGAGTCACCTAGTGCAG”, the binding signal was 26400 fluorescence intensity (a.u.). The figure for “GGATTAAATTATCAAATAGATTTGGCTGCCATGATGGCACCGGAGTCACCTAGTGCAG” is 42600 fluorescence intensity (a.u.); for “AGTTTCATTAAATTTAATATTAAACATATTTTGATAATATCGGAGTCACCTAGTGCAG” it is 5680 fluorescence intensity (a.u.); for “ACGTAATTATAATTTATTTTGTTATGAGTTGGTTTATCACCGGAGTCACCTAGTGCAG” it is 62600 fluorescence intensity (a.u.). The figure for “CTTGCTGGTACCAATTAACATGGGTATGTTTAATTTGCTGCGGAGTCACCTAGTGCAG” is 3650 fluorescence intensity (a.u.); for “AATCATTTAAAACATTGATTTTATTTGACGATAAAACTAGCGGAGTCACCTAGTGCAG” it is 4690 fluorescence intensity (a.u.). The figure for “ACCGTGATTACGGTAATTGGAAATATAAAAGAGATGGGAGCGGAGTCACCTAGTGCAG” is 56800 fluorescence intensity (a.u.).

Consider “GGCCTAATTCATTGACGGGAACTAAGTGGGCTGAATTCGTCGGAGTCACCTAGTGCAG”, for which the binding signal was 7250 fluorescence intensity (a.u.). In the case of “GCAGCTGACAGATGGAGGGATGTTCAGGATGTCCGGAGAACGGAGTCACCTAGTGCAG”, the binding signal was 3250 fluorescence intensity (a.u.). Next, “GACAGATTAATTAAAGAATCATCATTACTGCGATGCGACCCGGAGTCACCTAGTGCAG”: 16600 fluorescence intensity (a.u.). Next, “CCAAAATAAACAACCAAAATTTCGCCGTGTAACTAACTCTCGGAGTCACCTAGTGCAG”: 3300 fluorescence intensity (a.u.); “GCACCTTTCAAATTCATCTGATTTATGCATTCTTCTGTAACGGAGTCACCTAGTGCAG”: 3340 fluorescence intensity (a.u.).

Consider “TGTAACAAACAGGCTGTAACGGCACCGTAATAAACCCAACCGGAGTCACCTAGTGCAG”, for which the binding signal was 6570 fluorescence intensity (a.u.).

Take “CTTAATTAATAGGGTATTAATAACCTCCCTAAAGTCATTGCGGAGTCACCTAGTGCAG”: the binding signal was 60200 fluorescence intensity (a.u.). The figure for “ACCCTTTCAATCATCCTCCTCCAGCAGAGCAAGCAGCCAACGGAGTCACCTAGTGCAG” is 11000 fluorescence intensity (a.u.); for “CATTAAGAGTGATTGAATCTTGTTCTAAACATTAACTTTTCGGAGTCACCTAGTGCAG” it is 26300 fluorescence intensity (a.u.); for “TTCTCTAATTGGTAATTCATGATTAATCACTCCTACTTTACGGAGTCACCTAGTGCAG” it is 48000 fluorescence intensity (a.u.). Regarding “CTTAATTGCGCGCGAATGGAGTAATACTAGTACTAGTATACGGAGTCACCTAGTGCAG”, the binding signal was 15100 fluorescence intensity (a.u.).

In the case of “TAAAATTATCAAAATATTATATTATACACATAAGATTGTACGGAGTCACCTAGTGCAG”, the binding signal was 5140 fluorescence intensity (a.u.).

As to “AATACACATTGACAGATGAGTTAACGCCCGTGACAGGCTGCGGAGTCACCTAGTGCAG”, the binding signal is 20500 fluorescence intensity (a.u.). Next, “ATAATTGATAATGAAGACCAAGGAAATGCTTCTTTGGTCCCGGAGTCACCTAGTGCAG”: 54300 fluorescence intensity (a.u.); “AAACTGATTCTTTGATTATTGACGTCTCATAGACCTACGTCGGAGTCACCTAGTGCAG”: 31600 fluorescence intensity (a.u.); “GCAAATGTAGGTAAGATTGAGATTGACTTTATGTGGGTCCCGGAGTCACCTAGTGCAG”: 12500 fluorescence intensity (a.u.). As for “AGTGACCTCAATTGATCATTCCCTCATCCTTTAGTCAAGCCGGAGTCACCTAGTGCAG”, the binding signal is 3990 fluorescence intensity (a.u.). The figure for “AGATAATTTGTGATTGATGTCATAGTAGTAGAGAAAACCACGGAGTCACCTAGTGCAG” is 46800 fluorescence intensity (a.u.); for “TTTGGATTGGCCAGAACAAGATATACTTTCGAATCTTTTGCGGAGTCACCTAGTGCAG” it is 11300 fluorescence intensity (a.u.); for “GATGATGATGAGGAGGATGACCAGGATGGTGGAGACTGGGCGGAGTCACCTAGTGCAG” it is 4950 fluorescence intensity (a.u.). The figure for “AGGACTACTATAATTGCAACTGAAATAAAACCTTGGCTTGCGGAGTCACCTAGTGCAG” is 5450 fluorescence intensity (a.u.).

Consider “TAAGTAATTATTAATTCTTTTCCTATCATTTGATTTATTGCGGAGTCACCTAGTGCAG”, for which the binding signal is 11700 fluorescence intensity (a.u.). “TTTAAATTGTAATCCTACTTGAACTCTTCTTTATTTTCTTCGGAGTCACCTAGTGCAG”: the binding signal was 6760 fluorescence intensity (a.u.). The figure for “AATAAATTGTGTGGAAATTTAGCTTGCCCAATCAGATTGACGGAGTCACCTAGTGCAG” is 16000 fluorescence intensity (a.u.). For the sequence “TTCTGCTGATTGGAATGACTACAACACTAGAGTTGTCTGTCGGAGTCACCTAGTGCAG”, the binding signal was 56100 fluorescence intensity (a.u.). The figure for “AGGGTGATTGACAGGTGGGTCCATCCCCTCACATGCCAGGCGGAGTCACCTAGTGCAG” is 64800 fluorescence intensity (a.u.); for “TAGATGAAATGGGTTGGGTTGATTTGGGTTGAAATATGATCGGAGTCACCTAGTGCAG” it is 6400 fluorescence intensity (a.u.); for “AATAAATTGTATTAATAACAAATTAGTCTATTCTATTAAACGGAGTCACCTAGTGCAG” it is 24100 fluorescence intensity (a.u.).

Values taken from paper PMC7819943, “Rice protein-binding microarrays: a tool to detect cis-acting elements near promoter regions in rice”.
